From PubChem BioAssay (NCATS)
Inconclusive results are not listed. Active and inactive are the calls of the source. The call rests on the fitted dose curve; in most records, active means well fitted curve in the direction sought with a large enough effect; inconclusive means small, poorly fitted or top-dose-only effect, or another doubt; inactive means no such curve, though single readings can be large; an effect the other way counts as inactive or inconclusive.

What was measured:
[1] = Cell Viability - LYMP2-001 (AID 921); further: series mostly up to about 92 µM; nearly all actives have a fitted effect of over 70% in size
Procedure, shortened: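 Human lymphoblastoid cells (Coriell), 2500 per well, were preincubated 5 hr at 37 C, then exposed to compounds in complete medium for 24 hr at 37 C. Cellular ATP was read by CellTiter-Glo luminescence; AC50 from Hill fits of concentration-response data.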

[2] = MultiTox-Fluor Cytotoxicity Assay - LYMP1-001 - Dead Cells (AID 946)
Procedure, shortened: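 Cytotoxicity as increased dead-cell protease fluorescence (bis-AAF-R110, 485/520 nm), read 60 min after MultiTox-Fluor reagent. Human lymphoblastoid line exposed 16 h; Hill-fitted AC50, with DMSO as 0% and 15 uM tetraoctylammonium bromide as 100%.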

[3] = MultiTox-Fluor Cytotoxicity Assay - LYMP1-001 - Live Cells (AID 947)
[4] = Cell Viability - LYMP1-002 - Assay at 16 hr (AID 948)
Procedure, shortened: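 Human lymphoblastoid cells (LYMP1-002), 2500/well, were preincubated 5 hr at 37 C, then exposed to compounds for 16 hr at 37 C in complete medium. Cellular ATP was read by CellTiter-Glo luminescence after 30 min at room temperature; AC50 from Hill fits.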

[5] = MultiTox-Fluor Cytotoxicity Assay - LYMP1-002 - Live Cells (AID 955)
Procedure, shortened: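 Cytotoxicity in the human lymphoblastoid line LYMP1-002 is measured as loss of live-cell protease activity after 16 h treatment in complete culture medium. AC50 is derived from Hill-equation fits of qHTS concentration-response data.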

[6] = MultiTox-Fluor Cytotoxicity Assay - LYMP1-002 - Dead Cells (AID 960); further: nearly all actives have a fitted effect of over 60% in size
Procedure, shortened: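 Acute cytotoxicity in a human lymphoblastoid line is scored as rising dead-cell protease signal after 16 hr exposure at 37 C, measured fluorometrically (485/520).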

[7] = MultiTox-Fluor Cytotoxicity Assay - LYMP1-003 - Dead Cells (AID 961); further: nearly all actives have a fitted effect of over 70% in size
Procedure, shortened: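 Dead-cell protease release, detected as bis-AAF-R110 fluorescence at 485/520 nm, was measured in LYMP1-003 cells after 16 h compound treatment at 37 C. AC50 values came from Hill-modeled qHTS curves normalized to DMSO (0%) and 15 uM tetraoctylammonium bromide (100%).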

[8] = MultiTox-Fluor Cytotoxicity Assay - LYMP1-003 - Live Cells (AID 962);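 further: cytotoxic hits lower the live-cell protease signal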
Procedure, shortened: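 Cells plated at 2500 per well and incubated 5 hr; compounds added and incubated 16 hr at 37 C; MultiTox-Fluor reagent added for 60 min at room temperature; fluorescence of liberated AFC measured at 405/510 nm.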

[9] = Cell Viability - LYMP1-003 - Assay at 24 hr (AID 963)
Procedure, shortened: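 Acute toxicity in LYMP1-003 lymphoblastoid cells: 24 hr compound treatment at 37 C, ATP measured with CellTiter-Glo after 30 min at room temperature. AC50 derived by fitting the Hill equation to qHTS titrations.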

[10] = Cell Viability - LYMP1-003 - Assay at 40 hr (AID 964); further: series mostly up to about 92 µM; nearly all actives have a fitted effect of over 60% in size
Procedure, shortened: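 This qHTS cytotoxicity screen treats human lymphoblastoid cells (LYMP1-003) with compounds for 40 hr and quantifies cellular ATP via luciferase luminescence.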

[11] = Cell Viability - LYMP2-003 (AID 965);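 further: cells exposed to compounds for 24 h before reading; nearly all actives have a fitted effect of over 50% in size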
Procedure, shortened: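 Human lymphoblastoid cells (2500/well) were pre-incubated 5 hr at 37 C, then exposed to compounds over a concentration range for 24 hr at 37 C. Intracellular ATP was read by CellTiter-Glo luminescence; AC50 came from Hill-equation fits.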

[12] = Cell Viability - LYMP2-004 (AID 966); further: nearly all actives have a fitted effect of over 65% in size
Procedure, shortened: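 Acute toxicity is scored as a concentration-dependent drop in intracellular ATP, quantified by luciferase luminescence, in human lymphoblastoid cells exposed to compound for 24 hr. AC50 derives from Hill-equation modelling.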

[13] = Cell Viability - LYMP2-005 (AID 967); further: series mostly up to about 92 µM
Procedure, shortened: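 CellTiter-Glo luminescence (cellular ATP) read-out; LYMP2-005 lymphoblastoid cells, 2500/well, 5 h pre-incubation, then 24 h compound exposure at 37 C in complete medium. Tetraoctylammonium bromide positive control; AC50 by standard Hill fit.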

[14] = Cell Viability - LYMP2-009 (AID 968); further: series mostly up to about 92 µM; nearly all actives have a fitted effect of over 55% in size
[15] = Cell Viability - LYMP2-011 (AID 969); further: nearly all actives have a fitted effect of over 60% in size
Procedure, shortened: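 Acute toxicity is scored as a concentration-dependent drop in intracellular ATP of a human lymphoblastoid line after 24 hr treatment. Values are AC50s modeled with the Hill equation.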

[16] = Cell Viability - LYMP2-013 (AID 970); further: series mostly up to about 92 µM; nearly all actives have a fitted effect of over 55% in size
Procedure, shortened: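 Acute toxicity was measured in human lymphoblastoid cells (2500/well) exposed to compound titrations for 24 hr, with ATP luminescence (CellTiter-Glo) as read-out and AC50 fitted by Hill equation.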

[17] = Cell Viability - LYMP2-015 (AID 971); further: nearly all actives have a fitted effect of over 55% in size
Procedure, shortened: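 Acute toxicity was scored as a concentration-dependent drop in intracellular ATP in lymphoblastoid cells after 24 hr compound exposure in complete medium. Detection used CellTiter-Glo luciferase luminescence.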

[18] = Cell Viability - LYMP2-017 (AID 972); further: series mostly up to about 92 µM; nearly all actives have a fitted effect of over 55% in size
Procedure, shortened: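 Steps: plate 2500 lymphoblastoid cells per well; incubate 5 hr at 37 C; add compound across a concentration series and incubate 24 hr at 37 C; add CellTiter-Glo and read luminescence after 30 min at room temperature; fit Hill curves for AC50.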

[19] = Cell Viability - LYMP2-019 (AID 973); further: nearly all actives have a fitted effect of over 55% in size
Procedure, shortened: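 Cells plated at 2500/well and allowed 5 hr at 37 C before compound addition. After 24 hr incubation, CellTiter-Glo reagent was added, plates sat 30 min at room temperature, and luminescence was recorded.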

[20] = Cell Viability - LYMP2-021 (AID 974)
Procedure, shortened: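 Concentration-response cytotoxicity in a human lymphoblastoid line: 24 hr treatment at 37 C in complete culture medium, tetraoctylammonium bromide as positive control, luminescent ATP quantitation as viability measure.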

[21] = Cell Viability - LYMP2-023 (AID 975)
Procedure, shortened: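 Concentration-dependent drop in intracellular ATP measures acute cytotoxicity in a human lymphoblastoid line treated for 24 hours in complete culture medium. AC50 values are taken from Hill-equation fits of qHTS data.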

[22] = Cell Viability - LYMP2-025 (AID 976); further: series mostly up to about 92 µM
Procedure, shortened: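 In qHTS format, LYMP2-025 lymphoblastoid cells in complete culture medium received compound for 24 hr; ATP-based CellTiter-Glo signal gave viability, with AC50 derived by Hill equation.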

[23] = Cell Viability - LYMP2-002 (AID 977); further: series mostly up to about 92 µM
Procedure, shortened: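 Luminescent ATP readout (CellTiter-Glo, 30 min room temperature) after 24 h compound exposure at 37 C of a human lymphoblastoid line, 2500 cells/well. AC50 values derived by standard Hill fitting of qHTS concentration-response data.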

Measured: Potency

Clc1cc(Cl)c(-c2cc(Cl)c(Cl)cc2Cl)cc1Cl
inactive: all assays above
